# Bioassay records as filed in PubChem.
# Shown are actives, neighbours in structure and some others; about 3.8% of the full set was active somewhere.
# tim23-1 inh: growth inhibitors of tim23-1 mutant yeast | S. cerevisiae tim23-1 growth, BacTiter-Glo luminescence, 24 h | inhibition, % at 20 µM | 1.3% of 330,000 active;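 active = growth inhibition of the mutant yeast at or above 50%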;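 also: temperature-sensitive mutant grown at 25 °C; plate controls were DMSO-treated mutant yeast for no effect and medium wells lacking yeast for full effect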
# TIM10 inh: inhibits growth of TIM10 yeast strain | inhibition, % at 10 µM | S. cerevisiae TIM10 strain growth, BacTiter-Glo luminescence, 24 h | AID 463195 | 1.4% of 330,000 active;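 active = inhibition of 40% or more at the single tested concentration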;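 also: wild-type TIM10 isogenic control strain grown at permissive 25 °C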
# tim10-1 inh: inhibits growth of tim10-1 mutant yeast; S. cerevisiae tim10-1 ts strain growth, BacTiter-Glo, 24 h; inhibition, % at 20 µM; 2.2% of 330,000 active;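 active = inhibition of at least 40%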;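 also: mutant grown at 25 °C; 0% = DMSO wells with yeast and 100% = wells holding no yeast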
# Beta2AR agonist: activates human beta-2 adrenergic receptor causing internalization; P07550; Am2.2-beta2AR cells, FAP receptor internalization, flow cytometry; response, % (concentration not given with the values); 0.43% of 340,000 active; AID 504454;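 active = response above a set limit, near 3 SD of response in nonfluorescent compounds, cut at about 42% in these data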
# Target sequence (P07550 whole entry, looked up): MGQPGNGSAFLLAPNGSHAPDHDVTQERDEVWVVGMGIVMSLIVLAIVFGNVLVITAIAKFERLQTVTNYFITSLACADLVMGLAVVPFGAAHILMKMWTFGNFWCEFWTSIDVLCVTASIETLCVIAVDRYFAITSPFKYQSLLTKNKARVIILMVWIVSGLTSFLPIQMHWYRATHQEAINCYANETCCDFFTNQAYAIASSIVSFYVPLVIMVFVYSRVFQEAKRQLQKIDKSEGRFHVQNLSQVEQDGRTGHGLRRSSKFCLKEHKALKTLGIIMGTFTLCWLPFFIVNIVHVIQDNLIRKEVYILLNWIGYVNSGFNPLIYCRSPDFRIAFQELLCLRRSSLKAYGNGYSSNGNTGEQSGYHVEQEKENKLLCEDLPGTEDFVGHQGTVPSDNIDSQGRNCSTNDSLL
# PfHsp90 set2: reduces growth (ATP signal) of yeast expressing P. falciparum Hsp90. inhibition, % at 9.4 µM. 0.32% of 310,000 active. S. cerevisiae expressing PfHsp90, BacTiter-Glo ATP, 48 h; yeast lacking PDR1 and PDR3 efflux regulators;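 active = every replicate shows inhibition above about 80%, whatever the replicate mean, limit read from the data; inconclusive = mean inhibition reaches the set limit but some replicate falls short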;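 also: 0% = DMSO neutral controls and 100% = 20 µM radicicol positive controls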
# tim10-1 confirm: confirmation of tim10-1 mutant yeast growth inhibitors | 56% of 7,400 active | shares compounds with tim10-1 inh | inhibition, % at 20 µM | S. cerevisiae tim10-1 ts strain growth, BacTiter-Glo, 24 h;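 active = inhibition of yeast growth at or above a set limit in either of two repeat tests at 20 µM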;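 also: tim10-1 mutant grown at permissive 25 °C to find synthetic lethal compounds; 0% = DMSO yeast wells and 100% = medium wells without yeast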
# TIM10 conf: confirmation of TIM10 yeast growth inhibitors; shares compounds with TIM10 inh; S. cerevisiae tim10 strain growth, BacTiter-Glo luminescence, 24 h; inhibition, % at 10 µM; 63% of 4,600 active; AID 463215;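 active = inhibition of yeast growth at or above a set limit in either of two replicates at 10 µM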;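 also: this counterscreen used the strain with wild-type TIM10; 0% = yeast with DMSO and 100% = medium wells lacking yeast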
# tim23-1 confirm: confirmation of tim23-1 mutant yeast growth inhibitors. inhibition, % at 20 µM. S. cerevisiae tim23-1 growth, BacTiter-Glo luminescence, 24 h. 83% of 4,400 active. shares compounds with tim23-1 inh;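 active = inhibition above about 39% in either of two replicate wells at 20 µM, limit read from the data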;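 also: temperature-sensitive tim23-1 mutant grown at 25 °C; 0% = DMSO wells with yeast and 100% = medium wells without yeast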
# An asterisk follows results filed as active; ? = inconclusive; . = no result given.
SMILES,tim23-1 inh,TIM10 inh,tim10-1 inh,Beta2AR agonist,PfHsp90 set2,tim10-1 confirm,TIM10 conf,tim23-1 confirm
C=C(C)C(Cc1c(OC)ccc(C(=O)/C=C/c2ccc(O)cc2)c1O)OO (configuration not stated),75*,46*,44*,10,.,65*,69*,76*
O=C1c2ccccc2C(=O)N1Cc1nc2ccccc2c(=O)n1-c1ccc(Br)cn1,69*,57*,59*,-6,-1,55*,59*,58*
Cc1ccc2cc(C=C(C#N)C#N)c(Cl)nc2c1,80*,46*,48*,13,11,31*,-8,76*
C=C1C(=O)[C@@]23C[C@H]4[C@@H]5[C@@]6(C)CCC[C@@]57[C@@H]2[C@@H](O)[C@@H]1C[C@H]3[C@H]7N4C6,13,2,5,7,-9,.,.,.
Cc1cc([N+](=O)[O-])c2ccccc2[n+]1[O-],79*,87*,68*,8,108*,61*,87*,64*
O=C1c2ccccc2C(=O)N1Cc1nc2ccccc2c(=O)n1-c1cccnc1,14,13,28,-10,2,.,.,.
COC(=O)C1=C(c2cccc(OCc3ccccc3)c2)C[C@@H]2CC[C@H]1N2C(=O)NCc1ccccc1,25,0,17,10,6,.,.,.
CCN1CCN(S(=O)(=O)c2ccc(Cl)c(C(=O)Nc3ccc(C(=O)N(CC)CC)cc3)c2)CC1,-7,-2,-22,5,-2,.,.,.
CCn1nc(-c2ccccc2)nc2c(=O)n(C)c(=O)nc1-2,85*,96*,80*,69*,107*,83*,97*,83*
Cc1ncc(CN2CCCC(C(=O)c3sccc3C)C2)s1 (configuration not stated),5,-5,-9,-1,-2,.,.,.
CNc1ccc2oc(C[C@H]3O[C@@]4(CC[C@H]3C)O[C@H]([C@H](C)C(=O)c3ccc[nH]3)[C@H](C)C[C@H]4C)nc2c1C(=O)O,54*,-20,56*,28,111*,29,.,37
COC(=O)C(O)(c1ccc(N=Cc2ccccc2O)c(C)c1)C(F)(F)F (configuration not stated),5,-7,-2,6,-38,.,.,.
CCN1C[C@]2(C)CC[C@H](O)[C@]34C1[C@H](C[C@H]23)[C@@]1(O)C[C@H](OC)[C@H]2C[C@@H]4[C@@H]1C2O (some centres not stated),-13,4,5,5,20,.,.,.
Cc1cc(N2CCCC2)ccc1C=C(C#N)C#N,3,1,4,2,-20,.,.,.
Cc1ccc(C[n+]2c(-c3ccc(C)cc3)cc(-c3ccc(C)cc3)cc2-c2ccc(C)cc2)cc1,56*,58*,50*,-11,?,43*,50*,60*
C[C@]12CCC3C(CC[C@@H]4[C@H]5O[C@H]5CC[C@]34C)C1CC[C@@H]2O (some centres not stated),.,.,.,-4,21,.,.,.
CC(=O)N1CN2CN(C1)CN(C(C)=O)C2,9,-6,-7,5,-9,.,.,.
O=C1/C(=C\c2ccc(Cl)c(Cl)c2)N2CCC1CC2,52*,11,42*,-4,-4,23,.,35
O=C1NC(=O)C(=Cc2ccc(-c3ccc(Cl)cc3)o2)C(=O)N1,54*,20,45*,60*,23,8,.,55*
O=S(=O)(O)C(=Cc1ccccc1)c1ccccc1 (tested in a mixture with another compound),.,.,.,4,-7,.,.,.
Cc1ccc(-c2cc(-c3ccc(C)cc3)[n+](-c3ccc(C(=O)O)cc3)c(-c3ccc(C)cc3)c2)cc1,1,-2,5,0,-5,.,.,.
Clc1ccc(C(c2ccc(Cl)cc2)n2cc[n+](CC(OCc3ccc(Cl)cc3Cl)c3ccc(Cl)cc3Cl)c2)cc1 (configuration not stated),88*,85*,93*,-49,107*,90*,-9,77*
